HCMV antiviral: qHTS Assay for inhibitors of the human cytomegalovirus (HCMV); activity change, negative = inhibition, % at 57.5 µM; HFF cells, HCMV-luciferase reporter, 72 h; stronger effect = lower value; 410,000 compounds, 4.5% hits; AID 1259415, 2018; in the data active means activity change below about -60%; inconclusive means no clear call, values can overlap the other calls; inactive means above about -39%
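Compounds were evaluated in HFFs infected with an HCMV luciferase reporter virus (MOI 1 PFU/cell). Luciferase in lysates collected 72 h post infection served as the replication measure.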
Pf growth 96h: Primary qHTS for delayed death inhibitors of the malarial parasite plastid, 96 hour incubation | P. falciparum luciferase reporter growth, 96 h | Potency, µM (series often up to 28.7 µM), hits mostly inhibitors | 320,000 compounds, 6.9% hits | AID 504834, 2011
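Compounds incubated with erythrocytes infected by luciferase-expressing P. falciparum (2% hematocrit, 0.05% parasitemia final) for 96 hours, 37 C in 5% CO2. Growth inhibition scored as decreased luciferase luminescence.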
HCV inh: qHTS Assay for Inhibitors of Hepatitis C Virus (HCV); Potency, µM (doses to about 41.8 µM), usual class: inhibitors; AID 651820, 2012; 340,000 compounds, 3.4% hits; Huh7.5.1 HCVcc-Cre infection, luciferase reporter, 44 h
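Infectious HCVcc-Cre (~0.5 moi) was added to cells just after compound, with cells seeded 4 h earlier at 1,000 per well. Luciferase activity after 44 h culture reported infection; substrate was incubated 15 min at room temperature before reading.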
Pf growth 48h: Primary qHTS for delayed death inhibitors of the malarial parasite plastid, 48 hour incubation; P. falciparum luciferase growth in erythrocytes, 48 h; Potency, µM (highest dose often 28.7 µM), most hits filed as inhibitors; 310,000 compounds, 5.9% hits; AID 504832, 2011
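Here the parasites carry a stable luciferase gene and grow inside erythrocytes in Albumax-based RPMI medium with compound for one erythrocytic cycle. Activity is scored as loss of luminescent signal.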
Sm TGR block: qHTS Assay for the Inhibitors of Schistosoma Mansoni Peroxiredoxins; Potency, µM (top dose mostly 114 µM), usual class: inhibitors; 360,000 compounds, 3% hits; Schistosoma mansoni thioredoxin glutathione reductase (TGR), Q962Y6; purified TGR, DTNB reduction, TNB absorbance 405 nm; AID 485364, 2010; further: nearly all actives have a fitted effect of over 60% in size
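Kinetic colorimetric format: TGR-catalysed, NADPH-driven DTNB reduction monitored via TNB absorbance. Enzyme dispensed at 20 nM; compound exposure 15 min at room temperature before reaction start.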
SARS PLpro yeast: qHTS of Yeast-based Assay for SARS-CoV PLP; S. cerevisiae expressing SARS-CoV PLpro, growth rescue; AID 485353, 2010; 330,000 compounds, 0.19% hits; Potency, µM (highest dose often 32.9 µM), most hits filed as activators; calls by dose curve; further: nearly all actives have a fitted effect of over 55% in size
Hits are given with their value; [ ] = another dose, or the depositor's remark. Only some compounds are listed: those with a hit (about 15% of all), similar ones and a draw of the others. Unless noted, the call rests on the fitted dose curve; in most records, active means well fitted curve in the direction sought with a large enough effect; inconclusive means small, poorly fitted or top-dose-only effect, or another doubt; inactive means no such curve, though single readings can be large; an effect the other way counts as inactive or inconclusive.

For CN1CCN(C(=O)C2=C[C@H](c3ccc4c(c3)OCO4)C[C@H](OCCCCO)O2)CC1 the results were HCMV antiviral inactive and HCV inh inactive.
`CC(=O)Nc1nnc(COc2ccccc2)s1` gave HCMV antiviral inactive, Pf growth 96h inactive, HCV inh inactive, Pf growth 48h inactive, Sm TGR block inactive and SARS PLpro yeast inactive.
O=S(=O)(c1ccccc1)N1CCN(C(=S)NC2CCCC2)CC1 was read as HCMV antiviral inactive, Pf growth 96h inactive, HCV inh inactive, Pf growth 48h inconclusive, Sm TGR block inactive and SARS PLpro yeast inactive.
O=c1cc(N2CCCCC2)c(-c2ccccc2)nn1Cc1ccc(Cl)cc1 was read as HCMV antiviral inactive, Pf growth 96h inactive, HCV inh inactive, Pf growth 48h inactive, Sm TGR block inactive and SARS PLpro yeast inactive.
COc1ccc(N2CC(C(=O)N(C)CC(=O)Nc3ccc(Cl)c(C(F)(F)F)c3)CC2=O)c(OC)c1 (stereo unspecified) was read as HCMV antiviral inactive, Pf growth 96h 13µM, HCV inh inconclusive, Pf growth 48h inconclusive, Sm TGR block inactive and SARS PLpro yeast inactive.
CCCCN(Cc1ccco1)C(=O)C1CCCN(c2ncnc3c2nc2n3CCCCC2)C1 (stereo unspecified) was read as HCMV antiviral -92.9, Pf growth 96h inactive, HCV inh inconclusive, Pf growth 48h 9.28µM, Sm TGR block inactive and SARS PLpro yeast inactive.
Screening Cc1ccc(C)c(C(C)NC(=O)Cc2cccs2)c1 (stereo unspecified) returned HCMV antiviral inactive, Pf growth 96h inactive, HCV inh inactive, Pf growth 48h inactive, Sm TGR block inactive and SARS PLpro yeast inactive.
For CCN1/C(=C/C=C/c2sc3ccccc3[n+]2CC)Sc2ccccc21 the results were Pf growth 96h 0.15µM, HCV inh 1.6µM, Pf growth 48h 0.33µM and Sm TGR block inactive.
For O=C(CCl)NC(=O)NC12CC3CC(CC(C3)C1)C2 the results were HCMV antiviral -99, Pf growth 96h inconclusive, HCV inh inactive, Pf growth 48h inactive, Sm TGR block 8.9µM and SARS PLpro yeast inactive.
For NC(=O)/C=C\C(=O)Nc1cccc(C(F)(F)F)c1 the results were HCMV antiviral inactive, Pf growth 96h inactive, HCV inh inconclusive, Pf growth 48h inactive, Sm TGR block 3.55µM and SARS PLpro yeast inactive.
Cc1ccc(C)c2sc(NC(=O)C3CC3)nc12 was read as HCMV antiviral inactive, Pf growth 96h inactive, HCV inh inconclusive, Pf growth 48h inactive, Sm TGR block inactive and SARS PLpro yeast inactive.
`O=C(O)CCc1ccc(-c2ccc(Br)cc2)n1-c1ccc(O)cc1` gave HCMV antiviral inactive, Pf growth 96h inconclusive, HCV inh inactive, Pf growth 48h inactive, Sm TGR block 28µM and SARS PLpro yeast inactive.
COc1ccc(CNC(=O)Cn2ccc3cc(S(=O)(=O)N4CCCCCC4)ccc32)cc1OC was read as HCMV antiviral inactive and Sm TGR block inactive.
O=C(NCC(=O)N1CCC(Cc2ccccc2)CC1)c1ccc(Cl)cc1 was read as HCMV antiviral inactive, Pf growth 96h 13µM, HCV inh inconclusive, Pf growth 48h inactive, Sm TGR block inactive and SARS PLpro yeast inactive.
O=C(CN1CCCc2ccccc21)Nc1cccc(S(=O)(=O)N2CCCC2)c1 was read as HCMV antiviral inactive.
Screening O=C(Nc1ccc(Cl)cc1F)c1cnc2sc(N3CCOCC3)nn2c1=O returned HCMV antiviral inactive and Sm TGR block inactive.
Screening CCOc1ccc(-c2nonc2NC(=O)c2oc3ccc(Br)cc3c2C)cc1 returned HCMV antiviral -96 and Sm TGR block inactive.
For CC(C)Oc1ccc(CN2CCCC(CO)(Cc3ccccc3)C2)cc1CO (stereo unspecified) the results were HCMV antiviral inactive, Pf growth 96h inactive, HCV inh inactive, Pf growth 48h inactive, Sm TGR block inactive and SARS PLpro yeast inactive.
`CCOC(=O)N1CCN(C(=O)c2c[nH]c3ccc(S(=O)(=O)N(C)c4ccc(F)cc4)cc3c2=O)CC1` gave HCMV antiviral inactive, Pf growth 96h inconclusive, HCV inh inactive, Pf growth 48h inactive, Sm TGR block inactive and SARS PLpro yeast inactive.
For CCC(Cn1nnc2ccccc2c1=O)NC(=O)Nc1ccccc1Cl (stereo unspecified) the results were HCMV antiviral inactive and Sm TGR block inactive.
For Brc1cc2c(cc1C1Nc3ccccc3C3C=CCC31)OCO2 (stereo unspecified) the results were HCMV antiviral inactive, Pf growth 96h inactive, HCV inh inactive, Pf growth 48h inconclusive, Sm TGR block inactive and SARS PLpro yeast inactive.
Screening O=C(N/C(=C\c1ccco1)C(=O)N1CCCC1CO)c1ccccc1 (stereo unspecified) returned HCMV antiviral inactive, Pf growth 96h inactive, HCV inh inactive, Pf growth 48h inactive, Sm TGR block 35µM and SARS PLpro yeast inactive.
For Cc1ccc(-c2csc3nc4cc(C(=O)NC5CCC(O)CC5)ccc4c(=O)n23)cc1 (stereo unspecified) the results were HCMV antiviral inactive, Pf growth 96h inactive, HCV inh inconclusive, Pf growth 48h inactive, Sm TGR block inactive and SARS PLpro yeast inactive.
For Cc1ccc(C(=O)Nc2nnc(S(=O)(=O)N(C)Cc3ccc(Cl)cc3)s2)cc1 the results were HCMV antiviral inactive and Sm TGR block inactive.
`O=C(NNC(=O)c1cc([N+](=O)[O-])ccc1Cl)c1cccs1` gave HCMV antiviral inactive, Pf growth 96h inactive, HCV inh inactive, Pf growth 48h inactive, Sm TGR block inactive and SARS PLpro yeast inactive.
O=C(Cc1ccccc1F)Nc1cc(S(=O)(=O)N2CCCC2)ccc1Cl was read as HCMV antiviral inconclusive, Pf growth 96h inconclusive, HCV inh inactive, Pf growth 48h inconclusive, Sm TGR block inactive and SARS PLpro yeast inactive.
For Cc1ccc(NC(=O)COc2ccccc2CNC(C)(C)CC(C)(C)C)cc1 the results were HCMV antiviral -64.7, HCV inh inconclusive, Pf growth 48h 7.38µM, Sm TGR block inactive and SARS PLpro yeast inactive.
Screening CCOc1cccc(-c2c(C(=O)N/N=C(\C)c3ccccn3)nnn2-c2nonc2N)c1 returned HCMV antiviral -69, Pf growth 96h 3.7µM, HCV inh 11µM, Pf growth 48h inconclusive, Sm TGR block inactive and SARS PLpro yeast inactive.

Compound activity (PubChem BioAssay)
